# Assay results: PubChem BioAssay (EPA / NIEHS)
# Inconclusive results are not listed. More than one record can exist for a structure, and the calls need not agree. Calls of active or inactive are those of the source. The calls were made as follows, unless noted: active = hit-call score of the fitted dose curve at least 0.9, where 1 is the maximum; inactive = score below 0.9.
# Legend:
# [1] = CCTE_Shafer_MEA_dev_firing_rate_mean: CCTE's Neural Network Formation Assay for Mean Firing Rate, Shafer Lab (AID 2284031)
# Method in brief: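 Read-out: spike count/recording length, averaged over active electrodes, then AUC across days 5, 7, 9, 12. Rat cortical cultures on MEA; continuous 12-day exposure, media and treatment renewed DIV 5, 9; DMSO baseline.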
# [2] = CCTE_Shafer_MEA_dev_per_burst_spike_percent: CCTE's Neural Network Formation Assay for Percent of Spikes in a Burst, Shafer Lab (AID 2284032)
# Method in brief: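 Value is trapezoidal AUC over recordings on days 5, 7, 9 and 12 of the well-mean fraction of spikes falling in single-electrode bursts; rat cortical cultures exposed continuously from plating, treatment renewed DIV 5 and 9, fitted downward against DMSO.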
# [3] = CCTE_Shafer_MEA_dev_active_electrodes_number: CCTE's Neural Network Formation Assay for Number of Active Electrodes, Shafer Lab (AID 2284040; active = hit-call score of the fitted dose curve at least 0.9, where 1 is the maximum)
# Method in brief: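 Developing rat cortical networks on MEAs, exposed DIV 0–12. Value is the AUC of active-electrode counts (≥5 spikes/min) from days 5, 7, 9, 12, relative to DMSO.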
# [4] = CCTE_Shafer_MEA_dev_burst_rate: CCTE's Neural Network Formation Assay for Burst Rate, Shafer Lab (AID 2284042)
# Method in brief: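 Developmental network assay measuring how 12-day exposure of rat cortical neuron cultures alters bursting on extracellular MEA recordings. Values are AUC of well-mean burst rate across four recording days, relative to DMSO vehicle.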
# [5] = CCTE_Shafer_MEA_dev_bursting_electrodes_number: CCTE's Neural Network Formation Assay for Number of Bursting Electrodes, Shafer Lab (AID 2284043; active = hit-call score of the fitted dose curve at least 0.9, where 1 is the maximum)
# Method in brief: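 Counted: electrodes with burst rate ≥1 per 2 min in each well. Cells: primary rat cortex, 1.5 x 10^5/well, on 16-electrode MEA wells. Exposure: DIV 0–12, compound renewed DIV 5 and 9. Recording days 5, 7, 9, 12; AUC vs DMSO baseline.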
# [6] = CCTE_Shafer_MEA_dev_per_burst_interspike_interval: CCTE's Neural Network Formation Assay for Burst Interspike Interval, Shafer Lab (AID 2284044)
# Method in brief: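 Readout is the average time between spikes inside single-electrode bursts, taken as a well mean across bursting electrodes. Cortical neurons from rat developed networks on MEA plates under continuous 12-day exposure; recordings on days 5, 7, 9 and 12 were integrated by trapezoidal AUC.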
# [7] = CCTE_Shafer_MEA_dev_burst_duration_mean: CCTE's Neural Network Formation Assay for Mean Burst Duration, Shafer Lab (AID 2284045)
# Method in brief: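 Network-formation assay in primary rat cortical neurons; treatment spans twelve days of development. Mean burst duration per well is integrated by trapezoidal AUC and fitted in the loss-of-signal direction against DMSO baseline.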
# [8] = CCTE_Shafer_MEA_dev_interburst_interval_mean: CCTE's Neural Network Formation Assay for Mean Interburst Interval, Shafer Lab (AID 2284046);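 also: well-mean interburst interval of bursting electrodes as AUC over four recording days; curve fitted for decrease in interburst interval relative to DMSO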
# Method in brief: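 Network formation assay in primary rat cortical cultures, exposed from DIV 0 to 12. Mean interburst interval per well, integrated as AUC over four recordings.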
# [9] = CCTE_Shafer_MEA_dev_inter_network_spike_interval_mean: CCTE's Neural Network Formation Assay for Mean Inter-network Spike Interval, Shafer Lab (AID 2284047)
# Method in brief: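 Compound was given at plating to primary rat cortical neurons and renewed with full medium changes on DIV 5 and 9. Extracellular activity was recorded on days 5, 7, 9, 12; AUC values were fitted for loss relative to DMSO control.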
# [10] = CCTE_Shafer_MEA_dev_network_spike_number: CCTE's Neural Network Formation Assay for Number of Network Spikes, Shafer Lab (AID 2284048)
# Method in brief: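 Extracellular recordings from 16-electrode wells track network formation in rat cortical cultures under continuous treatment from plating. The endpoint is network spike number, expressed as AUC across DIV 5–12 relative to DMSO vehicle.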
# [11] = CCTE_Shafer_MEA_dev_network_spike_peak: CCTE's Neural Network Formation Assay for Mean Number of Electrodes in Network Spike, Shafer Lab (AID 2284049)
# Method in brief: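 Continuous 12-day exposure of rat cortical cultures, starting at plating, on MEA plates. Endpoint: electrodes participating in network-spike peaks, AUC across DIV 5–12, DMSO as negative control.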
# [12] = CCTE_Shafer_MEA_dev_spike_duration_mean: CCTE's Neural Network Formation Assay for Mean Spike Duration, Shafer Lab (AID 2284051);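 also: mean network spike duration pooled as area under curve over DIV 5 to 12 recordings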
# Method in brief: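 With DMSO as baseline, loss of mean network spike duration was scored from extracellular recordings of rat cortical neurons on MEA plates. Exposure spanned plating to DIV 12; the four recording days were collapsed into one AUC value.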
# [13] = CCTE_Shafer_MEA_dev_network_spike_duration_std: CCTE's Neural Network Formation Assay for Standard Deviation of Network Spike Duration, Shafer Lab (AID 2284052);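 also: area under curve of spike duration SD across recording days 5 to 12; hits are decreases in network spike duration SD versus DMSO vehicle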
# Method in brief: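 Developing networks of rat cortical neurons were exposed over twelve days in vitro on 48-well MEA plates. Trapezoidal AUC of recordings (DIV 5–12) was analysed for signal loss relative to DMSO vehicle.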
# [14] = CCTE_Shafer_MEA_dev_per_network_spike_spike_number_mean: CCTE's Neural Network Formation Assay for Mean Number of Spikes in a Network Spike, Shafer Lab (AID 2284053)
# Method in brief: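 First, rat cortical cells (1.5 x 10^5/well) were seeded onto MEA wells; second, dosing began at plating and was refreshed on DIV 5 and 9; finally, network-spike spike counts across DIV 5–12 were summarized as AUC.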
# [15] = CCTE_Shafer_MEA_dev_per_network_spike_spike_percent: CCTE's Neural Network Formation Assay for Percent of Spikes in a Network Spike, Shafer Lab (AID 2284054)
# Method in brief: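 Developing networks of rat cortical neurons are dosed at day 0 and recorded extracellularly four times up to day 12. The endpoint is the area under the curve of percent spikes in network spikes, fitted in the negative direction relative to DMSO.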
# [16] = CCTE_Shafer_MEA_dev_LDH: CCTE's Lactate Dehydrogenase Assay for Cytotoxicity in the Neural Network Formation Assay, Shafer Lab (AID 2284068; active = hit-call score of the fitted dose curve at least 0.9, where 1 is the maximum;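 also: exposure for twelve days from plating with re-dosing on DIV 5 and 9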)
# Method in brief: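 Developing rat cortical networks on MEA plates are exposed to compound for 12 days from plating. LDH activity is measured spectrophotometrically, with DMSO as baseline.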
# [17] = CCTE_Shafer_MEA_dev_correlation_coefficient_mean: CCTE's Neural Network Formation Assay for Mean Correlation Coefficient, Shafer Lab (AID 2284093)
# Method in brief: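 Extracellular firing from rat cortical networks on 48-well MEAs, DMSO-referenced, negative fitting direction. Compound present from plating to DIV12; mean pairwise correlation per well integrated over DIV5–12 recordings by trapezoidal AUC.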
# [18] = UKN2_HCS_IMR90_neural_migration: University of Konstanz (UKN) Leist Lab Neural Crest Cell Migration Assay in human induced IMR90 Pluripotent Stem Cells (UKN2) (AID 2284204); conditions: actives raise or lower the signal
# Method in brief: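 Using a 96-well stopper format with PLO/laminin/fibronectin coating, neural crest cells from iPSC migrate in cytokine-supplemented N2-S medium; after 24 h, chemicals are applied for a further 24 h, then cells are imaged after dye staining.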
# [19] = IUF_NPC1b_proliferation_BrdU_72hr: Leibniz Research Institute for Environmental Medicine (IUF) 72-hour Neural Progenitor Cell Bromodeoxyuridine (BrdU) Proliferation Assay (NPC1b) (AID 2284207)
# Method in brief: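 Neural progenitor spheres of human fetal origin are treated for three days; BrdU added for the last 16 h is quantified by luminescence ELISA, with DMSO as baseline and EGF/FGF omission as positive control.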
# [20] = IUF_NPC1a_proliferation_area_72hr: Leibniz Research Institute for Environmental Medicine (IUF) 72-hour Neural Progenitor Cell Proliferation Area Assay (NPC1a) (AID 2284208)
# Method in brief: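 hNPC spheres (human fetal cortex, GW 16-19), one per poly-Hema U-bottom well; EGF+FGF medium; dosed day 0, no re-dosing; 72 h, 37C, 5% CO2; phase-contrast sphere area; DMSO = baseline; minus-GF = positive ctrl.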
# [21] = IUF_NPC1_viability_72hr: Viability Assessment at 72 hours in the Leibniz Research Institute for Environmental Medicine (IUF) Neural Progenitor Cell Proliferation Assay (NPC1) (AID 2284209)
# Method in brief: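 Alamar blue fluorescence (RFU) after 72 h exposure, normalized to DMSO baseline. hNPC spheres from GW 16-19 fetal cortex, single sphere per well in growth-factor medium; no compound renewal.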
# [22] = CCTE_Mundy_HCI_Cortical_Synap_Neur_Matur_NeuriteSpotCountPerNeuriteLength: CCTE's Synaptogenesis and Neurite Maturation Assay in rat cortical cells for Neurite Spot Count per Neurite Length, Mundy Lab (AID 2284210)
# Method in brief: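 Neurite-associated synapse density (synaptophysin puncta per unit neurite length) is measured by fluorescence high-content imaging in rat cortical cultures treated from DIV 7 and fixed at DIV 12, with DMSO as negative control.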
# [23] = CCTE_Mundy_HCI_Cortical_Synap_Neur_Matur_BPCount: CCTE's Synaptogenesis and Neurite Maturation Assay in rat cortical cells for Branch Point Count, Mundy Lab (AID 2284211)
# Method in brief: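 In this multiplexed morphology assay, cortical cells from rat receive chemicals at DIV 7 and are fixed at DIV 12, then immunostained and imaged; branch points are counted, with DMSO as baseline.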
# [24] = CCTE_Mundy_HCI_Cortical_NOG_NeuriteCount: CCTE's Neurite Outgrowth Assay in rat cortical cells for Neurite Count, Mundy Lab (AID 2284212);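 also: cells fixed about two days after chemical exposure began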
# Method in brief: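 Rat cortical primary cells; compound added 2 h post-plating, 1/10 dilution of working solution. Anti-betaIII-tubulin/AF488 ICC; ArrayScan neurite count vs DMSO.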
# [25] = CCTE_Mundy_HCI_Cortical_Synap_Neur_Matur_NeuriteLength: CCTE's Synaptogenesis and Neurite Maturation Assay in rat cortical cells for Neurite Length, Mundy Lab (AID 2284214)
# Method in brief: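 Read-out: high-content imaging of MAP2-labelled neurites, with synaptophysin and Hoechst co-stain, in rat cortical cultures fixed at DIV 12. Activity fitted in positive direction relative to DMSO baseline.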
compound,measurement,setting,value
CCCCCC=C(C)C(CC)CCO (stereo unspecified),outcome,[1],inactive
same,outcome,[2],inactive
same,outcome,[3],inactive
same,outcome,[4],inactive
same,outcome,[5],inactive
same,outcome,[6],inactive
same,outcome,[7],inactive
same,outcome,[8],inactive
same,outcome,[9],inactive
same,outcome,[10],inactive
same,outcome,[11],inactive
same,outcome,[12],inactive
same,outcome,[13],inactive
same,outcome,[14],inactive
same,AC50,[15],5 µM (active)
same,outcome,[15],inactive
same,outcome,[16],inactive
same,outcome,[17],inactive
same,outcome,[18],inactive
same,outcome,[19],inactive
same,outcome,[20],inactive
same,outcome,[21],inactive
same,outcome,[22],inactive
same,outcome,[23],inactive
same,outcome,[24],inactive
same,outcome,[25],inactive
